Experimental findings from PubChem BioAssay (NCI) are described below.

Test systems include SK-MEL-2 melanoma; EKVX NSCLC; SN12C renal; TK-10 renal; ACHN renal; CAKI-1 renal; A498 renal; MOLT-4 leukemia; SR leukemia; RPMI-8226 leukemia; OVCAR-8 ovarian; OVCAR-4 ovarian; SK-OV-3 ovarian; OVCAR-3 ovarian; HS 578T breast; NCI/ADR-RES ovarian; OVCAR-5 ovarian; IGROV1 ovarian; CCRF-CEM leukemia.
What all share (experiment): NCI-60 one-dose screen, 48 h (100 = growth as untreated, 0 = no growth, -100 = all killed)
Holding throughout (details): 10 µM

This is part of a sample that, as a whole, favours compounds with a hit. Of some 83,000 tested, about 20% had one in any assay.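 Compound tested at a single concentration for 48 hours in 96-well plates; a percent growth value below 10 was scored as active.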 A number with no mark means an inactive call. Calls of active or inactive are those of the source.

As for `CCN(CC)CCCC(C)Nc1c2ccc(Cl)cc2nc2ccc(OC)cc12` (stereo not given), the growth was 57.6% with SK-MEL-2 melanoma; 49% with EKVX NSCLC; 33.2% with SN12C renal; 23.9% with TK-10 renal; 14.2% in the test on ACHN renal; 1.55% (active) in the test on CAKI-1 renal. Further, the growth with A498 renal was 74%; with MOLT-4 leukemia, 15.5%; with SR leukemia, 0.997% (active); in the test with RPMI-8226 leukemia it was -6.19% (active); in the test with OVCAR-8 ovarian, 16.6%; in the test on OVCAR-4 ovarian it was -7.7% (active). Besides, the growth is 39.3% in the test on SK-OV-3 ovarian, 31% with OVCAR-3 ovarian, 57.4% in the test with HS 578T breast and 31.9% in the test with NCI/ADR-RES ovarian.

Take `CC(=O)COc1ccc(Cl)cc1Cl`: the growth in the test on SK-MEL-2 melanoma is 113%; in the test with EKVX NSCLC it was 93%; with SN12C renal, 95.3%; in the test on TK-10 renal it was 105%; with ACHN renal, 116%; in the test with CAKI-1 renal, 107%. Besides, the growth with A498 renal is 82.9%; with RPMI-8226 leukemia, 86.7%; in the test on OVCAR-8 ovarian, 107%; in the test on OVCAR-5 ovarian, 112%; in the test on OVCAR-4 ovarian, 116%; in the test on SK-OV-3 ovarian, 122%. In addition, the growth in the test with OVCAR-3 ovarian was 120%; in the test on HS 578T breast, 117%; in the test with NCI/ADR-RES ovarian, 111%.

As for `O=C(Nc1ccc(OS(=O)(=O)c2ccccc2)cc1)C1CCCCC1`, the growth in the test with SK-MEL-2 melanoma is 88.4%; in the test on EKVX NSCLC, 84.3%; in the test with SN12C renal it was 96.4%; in the test with TK-10 renal, 97.4%; in the test on ACHN renal it was 104%; in the test on CAKI-1 renal, 93.1%. The growth was 105% in the test on A498 renal; 74% in the test on MOLT-4 leukemia; 47.2% in the test on SR leukemia; 76.4% in the test with RPMI-8226 leukemia; 94.6% in the test with OVCAR-8 ovarian; 100% with OVCAR-5 ovarian. The growth is 102% with OVCAR-4 ovarian; 95.6% in the test on SK-OV-3 ovarian; 106% with IGROV1 ovarian; 95% in the test with OVCAR-3 ovarian; 103% in the test with HS 578T breast; 88.3% with NCI/ADR-RES ovarian.

As to `O=C(O)c1cc([N+](=O)[O-])ccc1Oc1ccccc1`, the growth with SK-MEL-2 melanoma is 103%; with EKVX NSCLC it was 97.9%; in the test on SN12C renal, 95.3%; in the test with TK-10 renal, 88.5%; in the test on ACHN renal it was 101%; with CAKI-1 renal it was 101%. For the same compound, the growth was 102% with A498 renal; 101% in the test on CCRF-CEM leukemia; 91% with SR leukemia; 97.8% in the test with RPMI-8226 leukemia; 97% in the test with OVCAR-8 ovarian; 101% in the test on OVCAR-5 ovarian. The growth is 104% with OVCAR-4 ovarian; 106% in the test on SK-OV-3 ovarian; 114% in the test on IGROV1 ovarian; 105% in the test with OVCAR-3 ovarian; 93.8% with HS 578T breast; 101% with NCI/ADR-RES ovarian.

In the case of `COc1ccc2c(c1)CC=C1[C@@H]2CC[C@]2(C)C(=O)/C(=N/O)C[C@@H]12`, the growth was 115% in the test on SK-MEL-2 melanoma; 76.6% in the test with EKVX NSCLC; 82.7% in the test with SN12C renal; 92.7% in the test with TK-10 renal; 74.4% in the test on ACHN renal; 6.9% (active) with CAKI-1 renal. Also, the growth in the test on CCRF-CEM leukemia is 33.1%; in the test with MOLT-4 leukemia it was 63.3%; in the test with SR leukemia, 74.6%; with RPMI-8226 leukemia it was 83.8%; in the test on OVCAR-8 ovarian, 102%; in the test on OVCAR-5 ovarian, 86.1%. The growth with SK-OV-3 ovarian was 116%; in the test with OVCAR-3 ovarian it was 106%; with HS 578T breast, 90.3%; with NCI/ADR-RES ovarian it was 90.3%.

For the compound `CCCCN1C(=O)CC(SC2CC(=O)N(CCCC)C2=O)C1=O` (stereo not given), the growth with SK-MEL-2 melanoma is 99.7%; with EKVX NSCLC, 98.5%; in the test with SN12C renal it was 102%; in the test with TK-10 renal, 103%; in the test on ACHN renal it was 99%; with CAKI-1 renal, 88.6%. Also, the growth with A498 renal is 99.6%; with CCRF-CEM leukemia it was 97.1%; in the test with MOLT-4 leukemia it was 103%; with RPMI-8226 leukemia it was 100%; in the test on OVCAR-8 ovarian it was 108%; in the test on OVCAR-5 ovarian, 108%. The growth in the test on OVCAR-4 ovarian was 109%; with SK-OV-3 ovarian it was 111%; with OVCAR-3 ovarian it was 106%; in the test with HS 578T breast, 103%; in the test with NCI/ADR-RES ovarian it was 111%.

Consider `CC[N+](CC)=c1ccc2nc3c(cc(NCc4ccccc4)c4ccccc43)oc-2c1`, for which the growth in the test with SK-MEL-2 melanoma was -80.1% (active); with EKVX NSCLC it was -96.7% (active); with SN12C renal it was -85.9% (active); in the test on TK-10 renal, -10.6% (active); in the test on ACHN renal it was -77.9% (active); with CAKI-1 renal, -70.8% (active). The growth in the test with CCRF-CEM leukemia is 19%; with MOLT-4 leukemia, 2.86% (active); in the test on SR leukemia, -9.48% (active); with RPMI-8226 leukemia, -21.1% (active); in the test on OVCAR-8 ovarian, -27.2% (active); in the test with OVCAR-5 ovarian, -91.4% (active). Besides, the growth is -93.1% (active) in the test with OVCAR-4 ovarian; -8.74% (active) with SK-OV-3 ovarian; -94.5% (active) in the test on IGROV1 ovarian; -54.9% (active) in the test with OVCAR-3 ovarian; -20.4% (active) in the test on HS 578T breast; -7.86% (active) with NCI/ADR-RES ovarian.

On to `COC(=O)CC[C@@H](C)[C@H]1CC[C@H]2[C@@H]3CC[C@@H]4C[C@H](O)CC[C@]4(C)[C@H]3C[C@H](O)[C@]12C`, for which the growth in the test with SK-MEL-2 melanoma was 87.7%; in the test on EKVX NSCLC it was 103%; in the test on SN12C renal, 97.8%; in the test with TK-10 renal, 92.7%; with ACHN renal, 99.1%; in the test on CAKI-1 renal, 89.8%. Moreover, the growth in the test with A498 renal is 119%; in the test with CCRF-CEM leukemia, 86.3%; in the test on MOLT-4 leukemia, 76.4%; with RPMI-8226 leukemia, 68.4%; with OVCAR-8 ovarian it was 103%; with OVCAR-5 ovarian it was 109%. The growth in the test on OVCAR-4 ovarian was 110%; in the test with SK-OV-3 ovarian, 111%; with OVCAR-3 ovarian it was 102%; with HS 578T breast it was 114%; in the test on NCI/ADR-RES ovarian, 106%.
